The record followed here is PubChem BioAssay.

The structures appear in SMILES notation. For part of these data: Results with a measured potency or affinity are listed apart. The source made the active and inactive calls.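 Rule for the calls, unless noted: active = fitted half-maximal concentration within the tested dose range, moderate curve steepness, a statistically real signal drop, and little compound fluorescence or tag-binding interference; inactive = the rest.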

Assay [1] addresses Cell division control protein 42 homolog (Homo sapiens) (UniProt P60953). As to the kind of experiment: activated mutant Cdc42 GTP-binding inhibitors, dose response, biochemical, multiplex bead flow cytometry, Bodipy-FL-GTP (AID 1333). (In general: In flow cytometry, cells or beads pass a laser one at a time.)
Assay [2] has the same target. As to the kind of experiment: wildtype Cdc42 GTP-binding inhibitors, dose response, biochemical, multiplex bead flow cytometry, Bodipy-FL-GTP (AID 1334;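 active = fitted half-maximal concentration within the tested range, moderate curve steepness, significant signal drop, and little compound fluorescence or bead-linkage interference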). The following applies: bead-based flow cytometry, Bodipy-FL-GTP binding to GST-Cdc42; at 100 µM (top of the series) unless noted.
Assay [3] addresses GTPase HRas (Homo sapiens) (UniProt P01112). As to the kind of experiment: inhibitors of GTP binding to wildtype Ras, dose response, biochemical, multiplex bead flow cytometry (AID 1335;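 active = fitted half-maximal concentration within 10 nM to 100 µM, steepness 0.5 to 2, significant signal drop, low assay interference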). The following applies: bead-based flow cytometry, Bodipy-GTP binding to GST-Ras; at 100 µM (top of the series) unless noted.
The test system of assay [4] is Ras-related protein Rab-7a (dog), GTP binding. As to the kind of experiment: Rab7 GTP binding inhibitors, potency, dose response, biochemical, wildtype, multiplex bead flow cytometry (AID 1336; call rule not given here).
The target of assay [5] is Ras-related C3 botulinum toxin substrate 1 (Homo sapiens) (UniProt P63000). Put plainly: wildtype Rac1 GTP binding inhibitors, dose response, biochemical, multiplex bead flow cytometry (AID 1340;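 active = dose curve with midpoint inside tested range, moderate steepness, plateau gap beyond fit error, low compound glow and bead-link interference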). The following applies: GST-Rac1 beads, Bodipy-FL-GTP binding; at 100 µM (top of the series) unless noted.
The target in assay [6] is GTPase HRas (Homo sapiens) (UniProt P01112). As to the kind of experiment: activated Ras mutant GTP binding inhibitors, dose response, biochemical, multiplex bead flow cytometry (AID 1341;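 active = dose-response curve with midpoint inside the tested range, moderate steepness, significant amplitude and little compound fluorescence or bead-attachment interference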;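 note: GST-tagged constitutively activated Ras mutant immobilized on beads and multiplexed with other GTPases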).
GTPase HRas (Homo sapiens), sequence (P01112 whole entry, looked up): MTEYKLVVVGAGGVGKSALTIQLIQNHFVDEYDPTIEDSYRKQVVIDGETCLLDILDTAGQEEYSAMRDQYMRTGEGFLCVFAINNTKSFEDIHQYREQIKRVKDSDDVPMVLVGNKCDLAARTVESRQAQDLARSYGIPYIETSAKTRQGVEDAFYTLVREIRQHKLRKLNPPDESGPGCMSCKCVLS

Cell division control protein 42 homolog (Homo sapiens), sequence (P60953 whole entry, looked up): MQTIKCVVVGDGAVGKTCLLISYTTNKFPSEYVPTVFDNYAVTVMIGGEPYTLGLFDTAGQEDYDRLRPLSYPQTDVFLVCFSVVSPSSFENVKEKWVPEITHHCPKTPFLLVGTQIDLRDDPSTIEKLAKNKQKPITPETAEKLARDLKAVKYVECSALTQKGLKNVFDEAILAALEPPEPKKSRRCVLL

As to `CC(=O)Nc1ccc(N=Cc2c(O)c(C(=O)Nc3ccccc3)cc3ccccc23)cc1`, the result in assay [1], in assay [4] and in assay [6] was inactive. In addition, the fluorescence, percent of control (lower = inhibition) in assay [2] is 85.4%. In addition, the GTP binding, percent of control in assay [3] was 123%. Also, in assay [5], the GTP binding signal, raw median fluorescence (lower = inhibition) (MCF (arbitrary fluorescence units)) was determined as 341.

As for `COc1ccc(CNc2nc3c(c(=O)n(Cc4ccc(Cl)cc4)c(=O)n3C)n2C)cc1`, the compound was called inactive in assay [1], in assay [4] and in assay [6]. The same compound yielded a fluorescence, percent of control (lower = inhibition) in assay [2] of 29.3%. In addition, the GTP binding, percent of control in assay [3] came to 80.3%. Moreover, in assay [5], the GTP binding signal, raw median fluorescence (lower = inhibition) (MCF (arbitrary fluorescence units)) was 228.

Regarding `O=C(Nc1cc(S(=O)(=O)Nc2ccccc2Cl)ccc1O)c1sc2cc(Cl)ccc2c1Cl`, the outcome in assay [1], in assay [4] and in assay [6] was inactive. The compound further yielded a fluorescence, percent of control (lower = inhibition) in assay [2] of 35.5%. For the same compound, in assay [3], the GTP binding, percent of control is 81.2%. Besides, in assay [5], the GTP binding signal, raw median fluorescence (lower = inhibition) (MCF (arbitrary fluorescence units)) was found to be 248.

As to `OC(CN1CCN(Cc2ccc3c(c2)OCO3)CC1)c1c[nH]c2ccccc12` (stereo not given), the call in assay [1], in assay [4] and in assay [6] was inactive. In addition, in assay [2], the fluorescence, percent of control (lower = inhibition) was 36.1%. In assay [3], the GTP binding, percent of control is 78.7%. For the same compound, the GTP binding signal, raw median fluorescence (lower = inhibition) (MCF (arbitrary fluorescence units)) in assay [5] stood at 281.

In the case of `CN(C)CCN(C(=O)c1ccc(N2C(=O)CCC2=O)cc1)c1nc2cc3c(cc2s1)OCO3`, the call in assay [1], in assay [4] and in assay [6] was inactive. Besides, the fluorescence, percent of control (lower = inhibition) in assay [2] was 35.7%. Moreover, the GTP binding, percent of control in assay [3] was 79.3%. Also, in assay [5], the GTP binding signal, raw median fluorescence (lower = inhibition) (MCF (arbitrary fluorescence units)) came to 261.

On to `CCCCn1c(O)c(/C=C/C=C/C=Nc2ccccc2)sc1=S`, for which the outcome in assay [1], in assay [4] and in assay [6] was inactive. Also, the fluorescence, percent of control (lower = inhibition) in assay [2] is 29.8%. The compound further came in with a GTP binding, percent of control in assay [3] of 68.3%. The compound further registered a GTP binding signal, raw median fluorescence (lower = inhibition) (MCF (arbitrary fluorescence units)) in assay [5] of 216.

Consider `NS(=O)(=O)c1ccc(-c2ccc(/C=C3\C(=O)Nc4cc(Cl)ccc43)o2)cc1`, for which the compound was called inactive in assay [1], in assay [4] and in assay [6]. Also, the fluorescence, percent of control (lower = inhibition) in assay [2] is 38%. Also, the GTP binding, percent of control in assay [3] was 78.4%. This compound also gave a GTP binding signal, raw median fluorescence (lower = inhibition) (MCF (arbitrary fluorescence units)) in assay [5] of 152.

As to `COc1cc(C(=S)NC2CCCCC2)ccc1O`, the outcome in assay [1], in assay [4] and in assay [6] was inactive. Further, in assay [2], the fluorescence, percent of control (lower = inhibition) came out at 46.9%. Moreover, the GTP binding, percent of control in assay [3] worked out at 62.4%. The GTP binding signal, raw median fluorescence (lower = inhibition) (MCF (arbitrary fluorescence units)) in assay [5] came out at 209.

As for `COc1ccc(Cn2c(O)c(/C=N/NC(=O)c3cccnc3)c3ccccc3c2=O)cc1`, the call in assay [1], in assay [4] and in assay [6] was inactive. The fluorescence, percent of control (lower = inhibition) in assay [2] came out at 17.2%. This compound also registered a GTP binding, percent of control in assay [3] of 68.9%. The same compound returned a GTP binding signal, raw median fluorescence (lower = inhibition) (MCF (arbitrary fluorescence units)) in assay [5] of 63.7.

Turning to `COc1c(C)cccc1C(=O)NC(=S)Nc1ccc2c(c1)Cc1ccccc1-2`, the compound was classed as inactive in assay [1], in assay [4] and in assay [6]. The fluorescence, percent of control (lower = inhibition) in assay [2] came to 73.4%. The same compound returned a GTP binding, percent of control in assay [3] of 151%. This compound returned a GTP binding signal, raw median fluorescence (lower = inhibition) (MCF (arbitrary fluorescence units)) in assay [5] of 144.

Take `C=CCn1c(SCC(=O)Nc2ccc3c(c2)OCO3)nnc1-c1cc(Br)ccc1O`: the compound was classed as inactive in assay [1], in assay [4] and in assay [6]. In addition, the fluorescence, percent of control (lower = inhibition) in assay [2] came to 66.9%. In addition, the GTP binding, percent of control in assay [3] came out at 84.9%. The GTP binding signal, raw median fluorescence (lower = inhibition) (MCF (arbitrary fluorescence units)) in assay [5] came out at 108.

As to `O=C(O)c1cccc(-n2cccc2/C=C2/NC(=O)N(c3ccc(Cl)cc3)C2=O)c1`, the compound was classed as inactive in assay [1], in assay [4] and in assay [6]. This compound gave a fluorescence, percent of control (lower = inhibition) in assay [2] of 22.7%. In assay [3], this compound had a GTP binding, percent of control of 64.3%. Also, the GTP binding signal, raw median fluorescence (lower = inhibition) (MCF (arbitrary fluorescence units)) in assay [5] turned out to be 213.

For `O=c1[nH]cnc2c1C(c1ccccc1[N+](=O)[O-])c1c(nc[nH]c1=O)O2`, the outcome in assay [1], in assay [4] and in assay [6] was inactive. The compound also yielded a fluorescence, percent of control (lower = inhibition) in assay [2] of 38.6%. In addition, the GTP binding, percent of control in assay [3] worked out at 50%. For the same compound, the GTP binding signal, raw median fluorescence (lower = inhibition) (MCF (arbitrary fluorescence units)) in assay [5] came out at 113.

Regarding `O=C(O)c1cc2ccccc2nc1OCc1ccccc1`, the compound was classed as inactive in assay [1], in assay [4] and in assay [6]. Moreover, the fluorescence, percent of control (lower = inhibition) in assay [2] was 49.1%. The same compound came in with a GTP binding, percent of control in assay [3] of 200%. In assay [5], this compound returned a GTP binding signal, raw median fluorescence (lower = inhibition) (MCF (arbitrary fluorescence units)) of 46.4.

Take `Cc1cccc(OCCSc2nc3ccccc3n2CC(=O)O)c1C`: the call in assay [1], in assay [4] and in assay [6] was inactive. Moreover, the fluorescence, percent of control (lower = inhibition) in assay [2] was determined as 58.6%. Also, the GTP binding, percent of control in assay [3] is 87.7%. For the same compound, the GTP binding signal, raw median fluorescence (lower = inhibition) (MCF (arbitrary fluorescence units)) in assay [5] came out at 30.5.
